The structures appear in SMILES notation. Screen size: about 64,000 compounds; about 2,200 (3.4%) were called active.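 The calls were made as follows: active = calcium fluorescence response, raw or row-and-column corrected B-score, differing from the plate sample mean either way at a set confidence level, mostly lower; inactive = the rest.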 The list comes from a sample in which actives are over-represented; it also holds similar structures and randomly drawn compounds.

The target of the experiment is Muscarinic acetylcholine receptor M1 (Rattus norvegicus) (UniProt P08482). As to the kind of experiment: blocks the rat M1 muscarinic receptor response to acetylcholine (AID 628). Conditions: CHO-M1 cells, Fluo-4 calcium, ACh EC80 antagonist mode; at 10 µM; hits give low values.
Sequence of Muscarinic acetylcholine receptor M1 (Rattus norvegicus) (P08482 whole entry, looked up): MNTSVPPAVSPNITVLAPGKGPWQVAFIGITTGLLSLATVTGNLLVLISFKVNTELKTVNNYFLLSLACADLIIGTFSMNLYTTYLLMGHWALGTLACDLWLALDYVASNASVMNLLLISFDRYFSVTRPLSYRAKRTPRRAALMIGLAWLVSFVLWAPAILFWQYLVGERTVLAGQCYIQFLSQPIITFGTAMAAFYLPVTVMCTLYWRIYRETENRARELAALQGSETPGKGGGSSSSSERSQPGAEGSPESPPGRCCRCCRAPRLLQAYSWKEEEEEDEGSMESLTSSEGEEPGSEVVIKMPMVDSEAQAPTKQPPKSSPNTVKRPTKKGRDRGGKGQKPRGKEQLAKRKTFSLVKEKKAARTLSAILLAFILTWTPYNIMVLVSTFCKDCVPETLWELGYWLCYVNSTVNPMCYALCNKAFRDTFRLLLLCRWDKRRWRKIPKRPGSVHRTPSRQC
`C=CCn1c(=S)[nH]c2nc3c(cc2c1=O)COC(C)(C)C3`: the B-score was -2.69 (active). With `CCOC(=O)N1CCC(NC(=O)CCc2cn(C)c3ccccc23)CC1`, the B-score is 0.483 (inactive). On to `O=C(Nc1nnc(-c2ccc(Cl)cc2)o1)c1ccccc1Br`, for which the B-score is 0.257 (inactive).

As to `CC1Oc2ccccc2N(Cc2cccnc2)C1=O` (stereo unspecified), the B-score was 1.07 (inactive). To `O=C1NC(Nc2nc3ccccc3s2)(C(F)(F)F)C(=O)N1C1CCCCC1` (stereo unspecified) belongs -3.66 (active). As to `CC(C)OCCCNc1nc2c(c(=O)n(Cc3ccccc3F)c(=O)n2C)n1C`, the B-score is -0.366 (inactive). For `O=c1c2c(nc3n1CCCCC3)sc1c(O)cccc12` the value was -0.992 (inactive); for `CCOC(=O)N1CC=C2C(C#N)=C(N)C(C#N)(C#N)[C@H](c3cccs3)[C@H]2C1`, 0.673 (inactive); for `O=C(CCS(=O)(=O)c1ccccc1)Nc1nc2c(s1)CCCC2`, 1.02 (inactive).

Consider `O=S1(=O)CC(NCc2ccccc2)C(Nc2ccc(Cl)cc2)C1` (stereo unspecified), for which the B-score was -0.75 (inactive).

Consider `Fc1ccccc1C(c1nnnn1Cc1ccc2c(c1)OCO2)N1CCN(Cc2ccccc2)CC1` (stereo unspecified), for which the B-score was 0.889 (active). As to `CN(C)Cc1c(C#N)c2ccccc2n1C`, the B-score was 0.566 (inactive). With `N#CNC1=NCN(CCc2ccccc2)CN1`, the B-score was -0.391 (inactive). With `CC1(C)CN=C(N2CCN(c3ncnc4sc5c(c34)CCCC5)CC2)S1`, the B-score was -3.91 (active). Turning to `Cc1cccc2cc(CN(Cc3cccs3)C(c3nnnn3C3CCCC3)C(C)C)c(=O)[nH]c12` (stereo unspecified), the B-score is 0.279 (inactive). For the compound `COc1ccccc1-c1cc(C(=O)NCCCn2ccnc2)no1`, the B-score is -0.17 (inactive). For `Cc1cc(C)n(-c2nc(SCC(=O)N3CCCC3)c3c4c(sc3n2)CCCC4)n1` the value was -2.83 (active); for `Cc1ccccc1OCC(=O)Nc1ccc(N2CCN(C(=O)C(C)C)CC2)c(Cl)c1`, -1.61 (inactive); for `COc1ccc(C2C(C#N)=C(N)Oc3cc(N)ccc32)cc1OC` (stereo unspecified), 0.645 (inactive).

Turning to `CC1(C)NC(=O)N(CCOc2cccc(Oc3ccccc3)c2)C1=O`, the B-score was -0.997 (inactive).

For `Cc1cc(N2C(=O)C(=O)/C(=C(/O)c3ccc(Cl)cc3)C2c2cccc(Br)c2)no1` (stereo unspecified), the B-score was 0.0445 (inactive). To `O=C(CC(Cc1ccccc1)C(=O)O)NCCc1ccc2c(c1)OCO2` (stereo unspecified) belongs -0.392 (inactive).

For `COc1ccc(S(=O)(=O)Nc2c(C)n(C)n(-c3ccccc3)c2=O)cc1`, the B-score was 2.26 (active). To `CCCN1CCN(CCCNC(=O)CN2C(=O)COc3ccccc32)CC1` belongs 0.138 (inactive); to `CS(=O)(=O)N(CC(=O)N1CCOCC1)c1ccc2c3c(cccc13)CC2`, 0.0978 (inactive). Consider `CCOC(=O)c1c(NC(=O)c2ccc(Br)o2)sc2c1CCCC2`, for which the B-score was 0.689 (inactive). For `Cc1cc(NC(=O)COn2nnc3ccccc32)no1` the value was -0.00408 (inactive); for `C[C@H](NC(=O)OC(C)(C)C)c1nnc(SCC(=O)Nc2ccc(Br)cc2)o1`, 0.0617 (inactive). To `CCc1ccc(-c2nnn(Cc3nn[nH]n3)n2)cc1` belongs 0.0832 (inactive). On to `CC(C)(CSc1nncn1/N=C/c1ccco1)NS(=O)(=O)c1ccc(Cl)cc1`, for which the B-score was -0.0125 (inactive). Take `COc1ccc(F)cc1S(=O)(=O)Nc1ccc2c(c1)OCO2`: the B-score was 0.86 (inactive). With `O=C(NCCC1=CCCCC1)C1CCN(Cc2cnn(-c3ccccc3)c2-n2cccc2)CC1`, the B-score is -1.39 (inactive). `O=C(Nc1cccnc1)c1ccc2c(c1)OCO2`: the B-score is -0.335 (inactive). To `O=C(CN1CCN(C2CCCCC2)CC1)Nc1ccccc1N1CCCCC1` belongs -0.00297 (inactive); to `COC(=O)C1=CN(C)C=C(C(=O)OC)C1c1ccc(Cl)cc1Cl`, 1.15 (inactive); to `Cc1cccc(C)c1NC(=O)CCCSc1nnc(-c2ccco2)n1-c1ccccc1`, 0.509 (inactive). Turning to `Cn1c(=NC(=O)C2CC2)sc2cc(F)cc(F)c21`, the B-score is -2.24 (inactive).

Regarding `N#Cc1ccc(OCCN2C(=O)NC3(CCSC3)C2=O)cc1` (stereo unspecified), the B-score was 0.213 (inactive). As for `CN(C)CCSc1nc(N)c2c3c(sc2n1)COC(C)(C)C3`, the B-score was 0.0678 (inactive). On to `Cc1ccc(-n2nc3cc(Cl)c(NC(=O)c4ccco4)cc3n2)cc1`, for which the B-score is 0.0365 (inactive).

Take `Cc1cc(C)c2[nH]c(=O)c(C(c3nnnn3Cc3ccc4c(c3)OCO4)N3CCCC3)cc2c1` (stereo unspecified): the B-score was 0.419 (inactive). To `COc1ccc(-c2noc(CN(C)S(=O)(=O)c3ccc(C)cc3)n2)cc1` belongs -3.11 (active). As to `O=C(Cc1cccs1)N1CCCC(c2nc(-c3ccc(S(=O)(=O)N4CCCC4)cc3)no2)C1` (stereo unspecified), the B-score was -2.63 (active).

Consider `COc1ccc(C(C)=O)cc1COC(=O)Cn1cnc2ccccc2c1=O`, for which the B-score was 0.139 (inactive). To `CC(=O)CSc1nnc(CSc2ncccn2)n1C1CCCCC1` belongs 0.586 (inactive); to `Cc1c(C(=O)Nc2ccccc2Cl)oc2ccc(S(=O)(=O)N3CCC4(CC3)OCCO4)cc12`, 2.7 (active); to `COc1ccc(C(=O)NCCc2ccc(S(N)(=O)=O)cc2)cc1OC`, -0.216 (inactive). To `Cc1ccc(Nc2nc(CSc3nnnn3-c3ccccc3)cc(=O)[nH]2)cc1` belongs -0.208 (inactive); to `CC(=O)N1CCN(C(=O)c2cccc(S(=O)(=O)Nc3ccc(C)cc3)c2)CC1`, -0.171 (inactive); to `COc1ccc(N2CCN(Cc3cc(=O)oc4ccc5ccccc5c34)CC2)cc1`, 0.836 (inactive). For `CCn1cc(NC(=O)Nc2ccc(OC)c(OC)c2)c(C(N)=O)n1` the value was -0.416 (inactive); for `Cc1cc(NC(=O)CSCc2nc(-c3cccc(Cl)c3)oc2C)no1`, 0.32 (inactive); for `CC[C@]1(O)CC2CN(CCc3c([nH]c4ccccc34)[C@@](C(=O)OC)(c3cc4c(cc3OC)N(C=O)[C@H]3[C@@](O)(C(=O)OC)[C@H](OC(C)=O)[C@]5(CC)C=CCN6CC[C@]43[C@@H]65)C2)C1` (stereo partly specified), -6.81 (active). For `CCOc1ccc(N(CC(=O)OC)S(=O)(=O)c2c(C)noc2C)cc1`, the B-score is 0.515 (inactive). To `CC(=O)Nc1ccc(NC(=O)CN2CCCC(C)C2)c(Cl)c1` (stereo unspecified) belongs -1.15 (inactive). On to `O=C(O)c1ccc(NS(=O)(=O)c2cccc3nsnc23)cc1`, for which the B-score was 1.18 (inactive). Consider `N#CCCN1CCN(S(=O)(=O)c2ccc(S(=O)(=O)N3CCCC3)cc2)CC1`, for which the B-score is -0.0175 (inactive). To `OC(COc1cccc2ccccc12)CN1CCN(c2ccccn2)CC1` (stereo unspecified) belongs -0.255 (inactive); to `CCCCCn1c(SCCC(C)C)nc2c1c(=O)[nH]c(=O)n2C`, -0.348 (inactive). For `O=C(c1ccco1)N1CCN=C1SCc1cccc(Cl)c1` the value was -2.85 (active); for `C=CCOc1ccc(/C=N/n2cncn2)cc1OC`, 0.195 (inactive); for `CCCCN=C(N)/C(C(=O)OCC)=C(\O)c1ccc(OC)cc1`, 0.0185 (inactive). For `CCCCOC(=O)c1[nH]c(C)c(C(=O)OC)c1C` the value was 1.78 (active); for `CC(=O)N1CCN(c2cccc(C)c2C)CC1`, 0.482 (inactive). For the compound `Cc1ccc(S(=O)(=O)N2CCC(C(=O)N[C@@H](C)C(=O)NCc3ccccc3)CC2)cc1`, the B-score is 0.328 (inactive). Regarding `CC(C)Oc1ccc(C(=O)Nc2cc(=O)n(C)c(=O)n2C)cc1`, the B-score is -0.0919 (inactive). To `Cc1ccc(-c2noc(CCC(N)=O)n2)cc1` belongs 0.182 (inactive).

In the case of `CC1(C)Cc2c(sc3nc4n(c(=N)c23)CCCCC4)CO1`, the B-score was -2.66 (active).

On to `O=C(CCn1c(=O)[nH]c2ccccc2c1=O)NCCCN1CCN(c2cccc(Cl)c2)CC1`, for which the B-score was -1.14 (inactive). For `C=C(Br)Cn1c(CCCC)nc2ccccc21` the value was 0.344 (inactive); for `CCOc1cc(S(=O)(=O)NCc2ccc3c(c2)OCO3)ccc1F`, 0.637 (inactive).

With `CCOC(=O)C(CC)Sc1ncnc2c1nnn2-c1ccc(F)cc1` (stereo unspecified), the B-score is 0.284 (inactive). Consider `FC(F)(F)c1cccc(Nc2ncnc3ccccc23)c1`, for which the B-score is 0.376 (inactive). To `CCN1CCN(c2c(Cl)cccc2NC(=O)c2ccc(Br)o2)CC1` belongs -6.97 (active).

For the compound `O=C(CCN1C(=O)c2ccccc2C1=O)Nc1ccncc1`, the B-score is -0.0156 (inactive). For `CCOC(=O)C1CCN(c2ncnc3c2oc2ccc(Br)cc23)CC1` the value was 1.09 (inactive).

Take `CCOc1ccc(C(=O)Nc2cc(OC)ccc2OC)cc1`: the B-score is 0.223 (inactive). For `COc1ccc(S(=O)(=O)NC(CC(=O)NCc2ccccc2OC)c2ccco2)cc1` (stereo unspecified) the value was -0.297 (inactive); for `CCCN1CC=C2C(C#N)=C(N)C(C#N)(C#N)C(c3cc(OC)ccc3OC)C2C1` (stereo unspecified), -2.33 (active); for `CC1(C)CC(=O)C=C(NCCCNC2CCCCC2)C1`, -0.705 (inactive).

For `CCOC(=O)N1CCC(NC(=O)c2ccc3nc(N4CCOCC4)sc3c2)CC1`, the B-score is 0.0825 (inactive).

Regarding `COCCNc1nc(-n2nc(C)cc2C)nc2sc3c(c12)CCCC3`, the B-score is -0.584 (inactive). In the case of `OC(COc1ccccc1)Cn1cc(Br)cn1` (stereo unspecified), the B-score was -0.268 (inactive). To `COc1ccccc1N1CCN(C(=O)c2cn(-c3ccccc3)nc2-c2cccnc2)CC1` belongs 1.85 (active); to `CCOc1cc(/C=N/n2cnnc2)c(Br)cc1O`, 0.717 (inactive). For `CCn1c(=O)cc(OCC(=O)NCCCN2CCN(c3cccc(Cl)c3)CC2)c2ccccc21` the value was -2.45 (active); for `CNC(=O)CN1C(=O)c2ccccc2S1(=O)=O`, 0.00139 (inactive).

For `Cn1c(SCc2nc3ccccc3s2)nnc1-c1ccc2c(c1)OCO2`, the B-score was 0.0691 (inactive). For `CCOC(=O)c1c(NC(=O)CSc2nnc(CN3CCOCC3)n2C)sc2c1CCCC2` the value was -2.5 (active); for `Cn1c(=NC(=O)c2ccco2)sc2cccc(F)c21`, 0.839 (inactive). For `Brc1ccc(Nc2c3c(nc4ncnn24)CCC3)cc1`, the B-score was 0.669 (inactive). Turning to `CCc1nnc(NC(=O)CCC(=O)O)s1`, the B-score was 0.852 (inactive). Turning to `N#Cc1ccccc1-n1c(N)c(C(=O)N2CCCC2)sc1=S`, the B-score is 0.0882 (inactive). To `Cc1ncc(CC(=O)n2cc(C(=O)c3cc(Cl)ccc3O)cn2)s1` belongs -0.173 (inactive); to `CCc1ccccc1NC(=O)CSc1nnc([C@@H](NC(=O)OC(C)(C)C)C(C)CC)o1` (stereo partly specified), -0.00145 (inactive). Consider `CCOC(=O)c1c(-c2ccc(C)cc2C)csc1NC(=O)CSc1nnnn1C`, for which the B-score was -1.47 (active).

The record behind these values is PubChem BioAssay AID628 (Vanderbilt High Throughput Screening Facility, 2007).
